In PubChem BioAssay (Tox21):
Values without a mark were called inactive. Records with an inconclusive call do not appear. Where a call stands in place of a potency, no number is given. Calls of active or inactive are those of the source. Unless noted, the call rests on the fitted dose curve.

What was measured:
[1] = qHTS assay to identify small molecule antagonists of the sonic hedgehog signaling (Shh) pathway (AID 1259369); further: nearly all actives have a fitted effect of over 45% in size; further: potency means the concentration at half of the fitted maximal effect
In short: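 Luminescence readout: firefly Luc under Gli1 response element in 3T3Gli1-Luc cells (NIH/3T3 clone). Antagonist mode, stimulation by conditioned medium; compound exposure 24hr at 37 C, 5% CO2.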

[2] = biological target: Estrogen receptor beta (Homo sapiens) (UniProt Q92731); assay: qHTS assay to identify small molecule antagonists of the estrogen receptor beta (ER-beta) signaling pathway (AID 1259378; active means well fitted inhibition curve with a large enough effect in the signal ratio in the repeat runs, not every such curve was filed as active; the % refers to the signal ratio; further: potency means the concentration at half of the fitted maximal effect)
In short: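 ER-beta-UAS-bla HEK293T cells in 2% charcoal-stripped FBS medium treated with compound plus 1nM final 17-beta-estradiol for 16 hr at 37C. Beta-lactamase reporter read by FRET substrate fluorescence after 2 hours at room temperature.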

[3] = qHTS assay to identify small molecule agonists of the androgen receptor (AR) signaling pathway in the presence of an antagonist - cell viability counter screen (AID 1259379; active means well fitted curve in the direction sought with a large enough effect in the repeat runs; an effect the other way counts as inactive or inconclusive; further: nearly all actives have a fitted effect of over 25% in size; further: potency means the concentration at half of the fitted maximal effect)
In short: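 Viability counter screen: CellTiter-Fluor fluorescence, measured in the same wells as the luciferase read-out. MDA-kb2 cells, 3,000/well, with nilutamide at 3.0uM final and compounds at 15 concentrations, 16 hr at 37C, 0% CO2.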

[4] = qHTS assay to identify small molecule agonists of the estrogen receptor beta (ER-beta) signaling pathway - cell viability counter screen (AID 1259380; active means well fitted curve in the direction sought with a large enough effect in the repeat runs; an effect the other way counts as inactive or inconclusive; further: nearly all actives have a fitted effect of over 30% in size; further: potency means the concentration at half of the fitted maximal effect)
In short: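 Luminescence read-out (CellTiter-Glo, 30 min, room temp) taken in the same wells as the beta-lactamase reporter assay; ER-beta-UAS-bla HEK293T cells exposed to DMSO-dissolved compounds for 16 hr at 37C in 2% charcoal-stripped FBS medium.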

[5] = qHTS assay to identify small molecule antagonists of the estrogen receptor beta (ER-beta) signaling pathway - cell viability counter screen (AID 1259382; active means well fitted curve in the direction sought with a large enough effect in the repeat runs; an effect the other way counts as inactive or inconclusive; further: nearly all actives have a fitted effect of over 55% in size; further: potency means the concentration at half of the fitted maximal effect)
In short: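 Luminescent ATP read-out (CellTiter-Glo, 30 min, RT) taken in the same wells as the bla reporter assay. HEK293T ER-beta-UAS-bla cells in 2% charcoal-stripped FBS were exposed to compounds with 1nM E2 for 16 hr at 37C.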

[6] = biological target: Estrogen receptor (Homo sapiens) (UniProt P03372); assay: qHTS assay to identify small molecule agonists of the estrogen receptor alpha (ER-alpha) signaling pathway in the presence of an antagonist (AID 1259383); further: top concentration of the series differs between compounds; nearly all actives have a fitted effect of over 15% in size
In short: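 Luciferase luminescence (ONE-Glo, 30min at room temperature) measured in VM7Luc4E2 cells after 22hr compound exposure at 15 concentrations, with 10.0nM ICI-182,780 final present; cells express endogenous ER-alpha and carry four EREs upstream of luciferase.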

[7] = qHTS assay to identify small molecule agonists or antagonists of the thyroid stimulating hormone receptor (TSHR) signaling pathway - wild type cell line counter screen (AID 1259384); further: potency means the concentration at half of the fitted maximal effect
In short: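 Wild-type Hek293 cells, 800/well, 18 h at 37C, then compound with Ro20-1724 for 30 min RT. cAMP by HTRF (cAMP-d2/anti-cAMP cryptate), 1 h RT, fluorescence read. 15 concentrations, triplicates.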

[8] = biological target: Estrogen receptor beta (Homo sapiens) (UniProt Q92731); assay: qHTS assay to identify small molecule agonists of the estrogen receptor beta (ER-beta) signaling pathway (AID 1259377; active means well fitted activation curve with a large enough effect in the signal ratio in the repeat runs, not every such curve was filed as active; the % refers to the signal ratio; further: potency means the concentration at half of the fitted maximal effect)
In short: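 qHTS in ER-beta-UAS-bla HEK293T cells: 6 hr settling, then 16 hr compound at 37C, then LiveBLAzer substrate 2 h at RT before fluorescence reading.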

[9] = biological target: Thyrotropin receptor (Homo sapiens) (UniProt P16473); assay: qHTS assay to identify small molecule antagonists of the thyroid stimulating hormone receptor (TSHR) signaling pathway (AID 1259385); further: nearly all actives have a fitted effect of over 20% in size; further: potency means the concentration at half of the fitted maximal effect
In short: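 TSHR-HEK293 cells (800/well) plated 18 h, then compounds with Ro20-1724 and TSH at 1.5 ng/mL final, 30 min at room temperature. cAMP quantified by HTRF (cAMP-d2/anti-cAMP-cryptate, 1 h); 15 concentrations in triplicate.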

[10] = biological target: Androgen receptor (Homo sapiens) (UniProt P10275); assay: qHTS assay to identify small molecule agonists of the androgen receptor (AR) signaling pathway in the presence of an antagonist (AID 1259381); further: nearly all actives have a fitted effect of over 15% in size
In short: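 Luciferase read-out (ONE-Glo, 30min room temperature) in MDA-kb2 MMTV-reporter cells; agonist mode run in presence of AR antagonist nilutamide, 3.0uM final. Compounds tested as 15-point series, 16hr exposure at 37C, 0% CO2.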

Sequence of Estrogen receptor (Homo sapiens) (P03372 whole entry, looked up): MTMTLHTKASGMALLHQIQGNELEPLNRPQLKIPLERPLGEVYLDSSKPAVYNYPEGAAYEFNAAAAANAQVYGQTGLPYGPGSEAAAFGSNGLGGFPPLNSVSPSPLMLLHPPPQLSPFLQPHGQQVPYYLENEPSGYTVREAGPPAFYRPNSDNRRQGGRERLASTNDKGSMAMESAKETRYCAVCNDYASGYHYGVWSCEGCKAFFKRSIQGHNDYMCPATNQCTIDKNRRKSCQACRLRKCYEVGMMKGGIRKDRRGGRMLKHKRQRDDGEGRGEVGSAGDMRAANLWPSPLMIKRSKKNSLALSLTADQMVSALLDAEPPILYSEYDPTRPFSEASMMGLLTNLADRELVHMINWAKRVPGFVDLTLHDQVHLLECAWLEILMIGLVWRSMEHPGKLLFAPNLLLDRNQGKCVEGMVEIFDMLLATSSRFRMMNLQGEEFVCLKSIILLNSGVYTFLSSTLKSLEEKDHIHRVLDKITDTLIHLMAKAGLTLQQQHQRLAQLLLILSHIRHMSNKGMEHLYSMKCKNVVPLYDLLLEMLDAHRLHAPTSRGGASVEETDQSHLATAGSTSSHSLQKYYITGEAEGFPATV
Sequence of Estrogen receptor beta (Homo sapiens) (Q92731 whole entry, looked up): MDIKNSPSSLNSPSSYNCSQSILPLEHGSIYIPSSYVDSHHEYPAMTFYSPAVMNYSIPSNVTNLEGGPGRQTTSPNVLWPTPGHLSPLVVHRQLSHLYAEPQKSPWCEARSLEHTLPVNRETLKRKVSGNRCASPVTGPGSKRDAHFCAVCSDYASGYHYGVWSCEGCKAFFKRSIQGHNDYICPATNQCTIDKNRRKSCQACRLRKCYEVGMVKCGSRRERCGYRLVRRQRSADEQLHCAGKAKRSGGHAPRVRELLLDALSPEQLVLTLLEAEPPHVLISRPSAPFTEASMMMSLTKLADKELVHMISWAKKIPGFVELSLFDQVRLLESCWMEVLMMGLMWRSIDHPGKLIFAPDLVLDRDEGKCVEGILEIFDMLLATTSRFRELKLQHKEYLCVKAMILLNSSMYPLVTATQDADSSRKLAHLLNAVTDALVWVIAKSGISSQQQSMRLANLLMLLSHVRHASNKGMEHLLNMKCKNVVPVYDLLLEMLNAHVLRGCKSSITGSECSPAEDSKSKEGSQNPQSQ
Sequence of Thyrotropin receptor (Homo sapiens) (P16473 whole entry, looked up): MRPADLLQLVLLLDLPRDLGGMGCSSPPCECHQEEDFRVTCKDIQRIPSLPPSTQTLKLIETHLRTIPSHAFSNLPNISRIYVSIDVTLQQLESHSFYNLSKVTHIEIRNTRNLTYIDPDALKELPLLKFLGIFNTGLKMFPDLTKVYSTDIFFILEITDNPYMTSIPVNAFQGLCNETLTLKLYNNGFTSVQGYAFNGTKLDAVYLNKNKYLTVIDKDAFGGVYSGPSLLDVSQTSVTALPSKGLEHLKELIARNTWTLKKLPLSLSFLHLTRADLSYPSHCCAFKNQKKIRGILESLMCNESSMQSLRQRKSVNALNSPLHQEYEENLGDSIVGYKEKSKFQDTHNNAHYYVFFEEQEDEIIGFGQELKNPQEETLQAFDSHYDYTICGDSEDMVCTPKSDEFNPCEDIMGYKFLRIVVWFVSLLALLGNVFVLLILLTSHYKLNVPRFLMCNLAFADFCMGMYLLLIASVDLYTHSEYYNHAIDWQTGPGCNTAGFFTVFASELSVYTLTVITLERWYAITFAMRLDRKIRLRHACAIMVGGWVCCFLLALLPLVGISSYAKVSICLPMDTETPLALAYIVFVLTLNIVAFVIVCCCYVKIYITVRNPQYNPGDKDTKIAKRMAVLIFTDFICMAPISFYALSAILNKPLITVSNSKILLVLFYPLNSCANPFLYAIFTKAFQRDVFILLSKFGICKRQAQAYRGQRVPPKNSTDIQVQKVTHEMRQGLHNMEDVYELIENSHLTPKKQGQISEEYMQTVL
Sequence of Androgen receptor (Homo sapiens) (P10275 whole entry, looked up): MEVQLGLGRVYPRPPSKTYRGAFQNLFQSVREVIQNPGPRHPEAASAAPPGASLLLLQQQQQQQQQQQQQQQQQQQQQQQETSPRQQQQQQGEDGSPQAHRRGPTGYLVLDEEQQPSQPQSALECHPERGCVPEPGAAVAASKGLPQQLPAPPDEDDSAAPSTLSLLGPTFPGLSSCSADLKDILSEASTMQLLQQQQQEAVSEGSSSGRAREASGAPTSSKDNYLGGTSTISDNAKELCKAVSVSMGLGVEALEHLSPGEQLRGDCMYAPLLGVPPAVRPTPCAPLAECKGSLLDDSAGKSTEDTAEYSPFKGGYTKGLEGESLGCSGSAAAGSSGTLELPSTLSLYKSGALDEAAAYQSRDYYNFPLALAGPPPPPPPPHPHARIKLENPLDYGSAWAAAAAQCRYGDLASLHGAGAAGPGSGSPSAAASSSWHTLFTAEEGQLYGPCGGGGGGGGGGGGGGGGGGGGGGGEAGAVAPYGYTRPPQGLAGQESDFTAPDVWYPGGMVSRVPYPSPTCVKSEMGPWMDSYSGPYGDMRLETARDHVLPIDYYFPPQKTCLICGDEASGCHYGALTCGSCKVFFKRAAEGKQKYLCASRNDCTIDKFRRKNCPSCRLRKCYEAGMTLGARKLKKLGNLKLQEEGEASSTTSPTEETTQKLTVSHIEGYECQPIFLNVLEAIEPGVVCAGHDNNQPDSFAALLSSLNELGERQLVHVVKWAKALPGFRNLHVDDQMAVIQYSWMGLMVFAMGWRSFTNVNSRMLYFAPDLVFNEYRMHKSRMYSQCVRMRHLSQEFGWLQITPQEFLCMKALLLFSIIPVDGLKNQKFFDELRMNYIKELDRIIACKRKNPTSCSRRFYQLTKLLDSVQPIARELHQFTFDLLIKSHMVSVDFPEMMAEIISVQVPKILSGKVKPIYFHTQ

SMILES	Potency [1]	Potency [2]	Potency [3]	Potency [4]	Potency [5]	Potency [6]	Potency [7]	Potency [8]	Potency [9]	Potency [10]
COc1cc(Cl)ccc1Oc1ccc(Cl)cc1Cl	inactive	inactive	inactive	inactive	inactive	inactive	inactive			
Cc1ccc(C(=O)Oc2ccc(C(O)CNC(C)(C)C)cc2OC(=O)c2ccc(C)cc2)cc1 (configuration not stated)	inactive			26.6 µM (active)		inactive	0.0362 µM (active)	inactive	inactive	
CCCCC(CC)COC(=O)COc1ccc(Cl)cc1Cl (configuration not stated)	inactive	inactive	inactive		inactive	inactive	inactive			
O=[N+]([O-])c1cccc(S(=O)(=O)O)c1	inactive	2.2 µM (active)	62.1 µM (active)	24.7 µM (active)	inactive					
CC(C)CC(=O)C1C(=O)c2ccccc2C1=O	61.1 µM (active)		inactive		inactive	inactive	inactive	inactive		inactive
O=C(O)c1ccc(S(=O)(=O)O)cc1C(=O)O	inactive	inactive	inactive	inactive	inactive	inactive	inactive		inactive	
CCCCO	inactive	inactive	inactive	inactive	inactive		inactive		inactive	
CCCNCC(O)COc1ccccc1C(=O)CCc1ccccc1 (configuration not stated)	4.73 µM (active)		inactive	26.6 µM (active)	23.7 µM (active)		inactive	inactive		
O=C1[C@H]2CCCC[C@H]2C(=O)N1CCCCN1CCN(c2nsc3ccccc23)CC1	23.7 µM (active)				inactive	inactive	inactive	inactive	inactive	
CC(C)(CO)[N+](=O)[O-]	inactive	inactive	inactive	inactive	inactive					
O=C(O)C1(C(=O)O)CCC1.[NH2-].[NH2-].[Pt+2]	inactive	inactive	inactive	inactive	inactive	inactive	inactive		inactive	
NCc1ccccc1Sc1ccccc1CO	inactive	inactive	inactive	inactive	inactive	inactive	inactive		inactive	inactive
CC(C)Nc1ccc(NC(C)C)c2c1C(=O)c1ccccc1C2=O	inactive	inactive	11.3 µM (active)		inactive	inactive	inactive			
Nc1cccc([N+](=O)[O-])c1	inactive	inactive	inactive		inactive	inactive				inactive
C[N+](C)(C)CCOC(=O)CCC(=O)OCC[N+](C)(C)C	inactive	inactive	inactive	inactive		inactive	inactive		inactive	
Brc1c2ccccc2cc2ccccc12	inactive	inactive	inactive	61.8 µM (active)		inactive	inactive			
O=C1C(O)=C(O)C(=O)C(O)=C1O	inactive	inactive	inactive	inactive	inactive	inactive	inactive		inactive	
COc1ccc(C(=O)N2CCN(CC(=O)N3CCOCC3)CC2)cc1	inactive	inactive	inactive	inactive	inactive	inactive	inactive		inactive	
Clc1ccc2c(c1)CCc1cccnc1C2=C1CCNCC1	1.68 µM (active)			33.5 µM (active)	18.8 µM (active)	inactive	inactive	inactive	26.6 µM (active)	
CCC(C)(C)CC	inactive	inactive	inactive							
COc1ccc2cccc(CCNC(C)=O)c2c1	inactive	inactive	inactive		inactive	inactive				inactive
O=C(Nc1ccccc1)c1ccccc1O	54.5 µM (active)		61.1 µM (active)		inactive			inactive		inactive
C#C[C@]1(O)CC[C@H]2[C@@H]3CCc4cc(OC5CCCC5)ccc4[C@H]3CC[C@@]21C	inactive		inactive	29.8 µM (active)			inactive	6.68 µM (active)		
c1ccc(C(O[C@H]2CCCN(CCc3ccc4c(c3)OCO4)C2)c2ccccc2)cc1	inactive		inactive		inactive	inactive	inactive	inactive	inactive	
CC(=O)NO	inactive		inactive		inactive		inactive	inactive	inactive	
CC(C)(C)Cl	inactive	inactive	inactive	inactive	inactive	inactive	inactive		inactive	
C=C1[C@H]2CC[C@@H]3[C@H]2C(C)(C)CCC[C@]13C	inactive	inactive	inactive		inactive	inactive				
CC(C)=CCC/C(C)=C/CC/C(C)=C/CO	43.3 µM (active)		inactive		inactive		inactive	inactive	inactive	
CCCOC(C(=O)OC1CCN(C)CC1)(c1ccccc1)c1ccccc1	21.1 µM (active)			26.6 µM (active)		inactive	inactive	inactive	inactive	
N=c1ccn2c(n1)O[C@H]1[C@H](O)[C@@H](CO)O[C@H]12	inactive		inactive	inactive	inactive	inactive	inactive		inactive	
